In PubChem BioAssay (Tox21):
Records with an inconclusive call do not appear. Entries that show only a call come without a potency. Unmarked numbers belong to inactive results. Active and inactive are the calls of the source. Calls follow the shape of the dose curve; as a rule, active = well fitted cell-killing curve with a large enough effect in the repeat runs; inconclusive = weak or mixed curves, or effect the other way; inactive = flat fitted curve, though single readings scatter.

experiment: cAMP Responsive Elements (CRE) small molecule agonists, cell-based qHTS assay: qHTS cell viability counter screen (AID 2060914); settings: CRE-bla HEK293T viability, CellTiter-Glo luminescence, 5 h; series mostly up to 92.4 µM; also: nearly all actives have a fitted effect of over 50% in size
Summary of the method: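 Cytotoxicity was measured as ATP luminescence (CellTiter-Glo, 30 min at room temperature) in the same wells as the CRE-bla FRET read-out. HEK293T CRE-bla cells had 3 h compound exposure at 37C/5% CO2.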
Potency is read from the fitted curve at half-maximal effect.

Row | SMILES | Potency | activity change, negative = cytotoxicity
1 | OCC(Cl)CCl (configuration not stated) | inactive | 
2 | Cc1ccc2c(c1)C1CN(C)CCC1N2 (configuration not stated) |  | -0.524% [at 18.9 µM]
3 | OCC(c1ccc(Cl)cc1)c1ccc(Cl)cc1 | inactive | 
4 | CC1COC(Cn2cncn2)(c2ccc(Oc3ccc(Cl)cc3)cc2Cl)O1 (configuration not stated) | inactive | 
5 | O=[N+]([O-])c1cccc2c([N+](=O)[O-])cccc12 | 61.4 µM (active) | 
6 | CCOC(=O)C(c1c(O)c2ccccc2oc1=O)c1c(O)c2ccccc2oc1=O | inactive | 
7 | CC(C)C(=O)Cl | inactive | 
8 | C=C(C)[C@H]1Cc2c(ccc3c2O[C@@H]2COc4cc(OC)c(OC)cc4[C@@H]2C3=O)O1 | inactive | 
9 | c1ccc2c(c1)Sc1ccccc1N2CC1CN2CCC1CC2 (configuration not stated) | inactive | 
10 | COc1cccc2c1cc([N+](=O)[O-])c1c(C(=O)O)cc3c(c12)OCO3 | inactive | 
11 | Cc1ccc(N)c(N)c1 | inactive | 
12 | CCO/N=C(\CC)C1=C(O)CC(c2c(C)cc(C)cc2C)CC1=O (configuration not stated) | inactive | 
13 | CC(C)(C)C(O)/C(=C\c1ccc(Cl)cc1Cl)n1cncn1 (configuration not stated) | inactive | 
14 | N#CC1(N=NC2(C#N)CCCCC2)CCCCC1 | inactive | 
15 | O=C1C(Cl)C(CCl)CN1c1cccc(C(F)(F)F)c1 (configuration not stated) | inactive | 
16 | O=C1Nc2ccc(Cl)cc2C(c2ccccc2)=NC1O (configuration not stated) | inactive | 
17 | O=C(CCCN1CCC(n2c(=O)[nH]c3ccccc32)CC1)c1ccc(F)cc1 | inactive | 
18 | ClC(Cl)(Cl)Br | inactive | 
19 | CNc1cnn(-c2cccc(C(F)(F)F)c2)c(=O)c1Cl | inactive | 
20 | O=C(Nc1ccccc1)Nc1ccnc(Cl)c1 | inactive | 
21 | C=CC(Cl)CCl (configuration not stated) | inactive | 
22 | CCOP(=O)(OCC)OCC | inactive | 
